Data on 40 compounds can be found in ChEMBL document CHEMBL3988442, “University of Dundee, Small-Polar-MMV Screening Library” (2021).

The target in this assay is AMP-activated protein kinase, AMPK (Homo sapiens) (UniProt P54646+O43741+P54619+Q9UGJ0+Q9Y478+Q13131+Q9UGI9). Kind of assay: AMP-dependent Kinase enzyme assay. An in vitro enzyme assay that detects ADP turnover that is directly proportional to AMPK activity. This uses naive AMPK that is activated during the assay with MK-8722. The following applies: 30 µM. More on the design: scale not given: direction of the effect not stated beside the values. It is filed as functional.
With `Cc1cc(CNC(=O)N2CCOC(c3ccccc3Cl)C2)no1` (stereo not given), the Percent Effect was -7.62%.
With `CN(CCc1ncnn1-c1ccccc1Cl)C1CCS(=O)(=O)C1` (stereo not given), the Percent Effect was -10%.
In the case of `COC(=O)NCC(=O)NC1(C)CCc2ccccc2C1` (stereo not given), the Percent Effect was 12.8%.
Next, `CC(C(=O)N1CCC(c2[nH]ncc2-c2ccccc2)CC1)n1cncn1` (stereo not given): -1.59%; `CN1CCCC(CCC(=O)N2CCc3c(nc(CC4CC4)[nH]c3=O)C2)C1` (stereo not given): 10.8%; `CN(CC(=O)NCCc1ccccn1)C(=O)c1cccs1`: 4.43%.
Consider `CN(C)c1nc(N)nc(CN2CCC(c3nc4ccccc4o3)CC2)n1`, for which the Percent Effect was -11.3%.
Next, `O=C1CN(C(=O)CC2C(=O)NCCN2CC2CCCCC2)CCN1` (stereo not given): -5.33%; `O=C(C1CCCO1)N1CCC(n2cc(-c3ccc(F)cc3)nn2)CC1` (stereo not given): 3.48%; `NC(=O)CC1CCN(Cc2ccccc2OCC(F)(F)F)CC1`: -3.02%.
For `CN(CCc1ccccc1)Cc1c(C2CCOCC2)[nH]c2ncccc12`, the Percent Effect was 11.1%.
For the compound `CC(C)(C)CC(NC(=O)N1CCC(C(N)=O)CC1)C(F)(F)F` (stereo not given), the Percent Effect was -1.73%.
Next, `Cc1noc(C)c1CNCC1CNc2ccnn2C1` (stereo not given): -0.962%.
With `CCN(C)Cc1cccc(CNC(=O)NCCc2ccccn2)c1`, the Percent Effect turned out to be 3.33%.
Next, `O=C(O)c1ccn(-c2ccc(NC(=O)c3ccccc3Cl)cc2)n1`: 5.04%.
Next, `COc1cccc(-c2n[nH]cc2-c2nc(CC3CCN(C)CC3)no2)c1`: -6.69%.
For `CC(=O)N1CCC(NC(=O)CN2CCCc3c(F)ccc(C)c32)CC1`, the Percent Effect amounted to 3.84%.
`COc1ccc(-c2cc3nc(CCNC(=O)CN(C)C)nn3cn2)cc1`: the Percent Effect was found to be 15%.
Turning to `CCC[C@@H]1CN(Cc2ccc(C(F)(F)F)nc2)C[C@H]1C(=O)O`, the Percent Effect is -4.32%.
For the compound `CCn1c(C2CCNCC2)nn(CCn2cncn2)c1=O`, the Percent Effect was 3.82%.
On to `Cc1cc(N2CCC(O)(C(=O)O)CC2)nc2ccccc12`, for which the Percent Effect was determined as 3.47%.
Next, `CCc1ncc2c(n1)CN(c1cc(NC3CC3)nc(N)n1)C2`: -118%; `COc1cc(OC)cc(-c2cccc3c2OC(CN)C3)c1` (stereo not given): -5.59%.
`O=C1NCCCCC1NC(=O)N1CCCc2ccccc21` (stereo not given): the Percent Effect was -0.938%.
With `O=C(c1coc(COc2ccccc2F)n1)N1CCCO1`, the Percent Effect worked out at 6.72%.
`Cc1cc(F)ccc1N1CCCC(NC(=O)CCCn2ccnc2)C1` (stereo not given): the Percent Effect came to 8.09%.
As for `Cc1cc(C)n(-c2cccc(NC(=O)N3CCC[C@@H]3CO)c2)n1`, the Percent Effect was -5.07%.
Take `Cc1nn(C)c(C)c1C1COCCN1C(=O)CC(C)(C)C` (stereo not given): the Percent Effect was -3.31%.
Turning to `CN1CCCN(c2ccc(F)cc2CNC(=O)c2ccsc2)CC1`, the Percent Effect amounted to 5.4%.
Turning to `c1nc(N2CCCC2)cnc1C1CCNCC1`, the Percent Effect came to 11.5%.
With `Fc1ccccc1CN1CCC[C@H](Cn2nnc(-c3cccs3)n2)C1`, the Percent Effect came to 4.46%.
Consider `c1ccc(C2CN(C3CC3)CC3(CCN(Cc4cscn4)CC3)C2)cc1` (stereo not given), for which the Percent Effect is 4.81%.
Next, `Cc1ccc2nc(C(=O)N3CC(n4nc(C)cc4C)C3)cn2c1`: -4.01%; `Cc1nonc1CNC(=O)C(C)Oc1cccc(F)c1` (stereo not given): 11.1%; `CC(=O)N1CC(c2ccnc(Nc3nccs3)n2)C1`: 1.83%.
For the compound `CC(C)c1nc(CSc2nnc(C3CC3)n2CC(N)=O)no1`, the Percent Effect is -5.73%.
Next, `CCCNc1ncc(CN2CCC3(CCNC(=O)CC3)CC2)cn1`: -1.43%; `Cc1nc(N)cc(NCc2csc(N(C)C)n2)n1`: -14.5%; `CCC(O)CN1CCN(C(=O)CCSC)CC1` (stereo not given): -2.43%.
Consider `COc1cc(CN2CC[C@@H](N3CCCCCC3)[C@H](O)C2)cc(Cl)c1OC`, for which the Percent Effect came out at 13.6%.
